The supplement of paper PMC10849652
The full data set covers some 7,900 targets. This sample favours those with a hit. About 0.6% of all pairs of compound and target were hits.

compound: NC(=O)Nc1cc(-c2cccc(F)c2)sc1C(=O)N[C@H]1CCCNC1; test: log2 fold change, soluble protein after heating vs DMSO (PISA); higher = thermal stabilisation; K562 cells, 10 uM, 30 min; active = over 0.2 and 3.5 SD of the protein, either way, in both replicates (recomputed)
Method in brief: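 K562 cells (2×10^6 cells/mL) were treated with 10 μM compound for 30 min, and aliquots were heated for 3 min over 48°C-58°C. Pooled aliquots were extracted in PBS with 0.5% NP-40 at 4°C, and the supernatant after 21,000xg for 90 min was measured by TMTpro 16plex LC-MS/MS with channel sums equalised. Reported thermal stability, relative to control samples and from duplicates, is a log2 fold change.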

Chain of UniProt Q8IVT5 (Q8IVT5 whole entry, looked up): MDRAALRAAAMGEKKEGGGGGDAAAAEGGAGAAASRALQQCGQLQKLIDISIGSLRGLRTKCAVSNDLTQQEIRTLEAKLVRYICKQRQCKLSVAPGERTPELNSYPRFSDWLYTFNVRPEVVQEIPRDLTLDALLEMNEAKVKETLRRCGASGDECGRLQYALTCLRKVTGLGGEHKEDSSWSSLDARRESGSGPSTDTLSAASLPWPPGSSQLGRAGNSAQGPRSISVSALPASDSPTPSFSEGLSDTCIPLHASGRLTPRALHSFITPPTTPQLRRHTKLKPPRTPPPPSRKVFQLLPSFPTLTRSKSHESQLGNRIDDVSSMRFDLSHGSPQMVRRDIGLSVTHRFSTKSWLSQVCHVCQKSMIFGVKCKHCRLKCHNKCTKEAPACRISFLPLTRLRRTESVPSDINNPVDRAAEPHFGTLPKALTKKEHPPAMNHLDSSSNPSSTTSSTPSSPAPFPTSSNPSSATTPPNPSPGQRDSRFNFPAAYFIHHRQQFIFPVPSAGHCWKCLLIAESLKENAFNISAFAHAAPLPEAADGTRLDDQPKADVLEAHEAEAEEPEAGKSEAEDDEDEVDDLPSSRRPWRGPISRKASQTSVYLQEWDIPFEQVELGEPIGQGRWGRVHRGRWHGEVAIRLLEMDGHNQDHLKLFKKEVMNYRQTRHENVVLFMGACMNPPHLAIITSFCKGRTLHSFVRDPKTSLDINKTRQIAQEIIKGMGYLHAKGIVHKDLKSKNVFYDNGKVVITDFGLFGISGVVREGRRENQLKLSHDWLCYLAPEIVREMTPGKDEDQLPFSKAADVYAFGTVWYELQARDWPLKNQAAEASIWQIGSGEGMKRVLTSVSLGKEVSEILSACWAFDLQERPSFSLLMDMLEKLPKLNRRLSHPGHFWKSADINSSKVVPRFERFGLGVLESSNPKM
Chain of UniProt Q16539 (Q16539 whole entry, looked up): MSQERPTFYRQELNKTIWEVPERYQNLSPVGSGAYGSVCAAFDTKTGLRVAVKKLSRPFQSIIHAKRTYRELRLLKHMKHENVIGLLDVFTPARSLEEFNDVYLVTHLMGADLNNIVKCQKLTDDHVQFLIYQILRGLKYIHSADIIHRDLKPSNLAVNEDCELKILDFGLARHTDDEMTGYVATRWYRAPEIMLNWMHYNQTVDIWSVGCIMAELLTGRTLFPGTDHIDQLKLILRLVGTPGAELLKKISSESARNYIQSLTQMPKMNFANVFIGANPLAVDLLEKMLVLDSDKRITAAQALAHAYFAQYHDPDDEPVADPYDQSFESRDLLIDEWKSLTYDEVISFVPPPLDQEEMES
Chain of UniProt Q14676 (Q14676 whole entry, looked up): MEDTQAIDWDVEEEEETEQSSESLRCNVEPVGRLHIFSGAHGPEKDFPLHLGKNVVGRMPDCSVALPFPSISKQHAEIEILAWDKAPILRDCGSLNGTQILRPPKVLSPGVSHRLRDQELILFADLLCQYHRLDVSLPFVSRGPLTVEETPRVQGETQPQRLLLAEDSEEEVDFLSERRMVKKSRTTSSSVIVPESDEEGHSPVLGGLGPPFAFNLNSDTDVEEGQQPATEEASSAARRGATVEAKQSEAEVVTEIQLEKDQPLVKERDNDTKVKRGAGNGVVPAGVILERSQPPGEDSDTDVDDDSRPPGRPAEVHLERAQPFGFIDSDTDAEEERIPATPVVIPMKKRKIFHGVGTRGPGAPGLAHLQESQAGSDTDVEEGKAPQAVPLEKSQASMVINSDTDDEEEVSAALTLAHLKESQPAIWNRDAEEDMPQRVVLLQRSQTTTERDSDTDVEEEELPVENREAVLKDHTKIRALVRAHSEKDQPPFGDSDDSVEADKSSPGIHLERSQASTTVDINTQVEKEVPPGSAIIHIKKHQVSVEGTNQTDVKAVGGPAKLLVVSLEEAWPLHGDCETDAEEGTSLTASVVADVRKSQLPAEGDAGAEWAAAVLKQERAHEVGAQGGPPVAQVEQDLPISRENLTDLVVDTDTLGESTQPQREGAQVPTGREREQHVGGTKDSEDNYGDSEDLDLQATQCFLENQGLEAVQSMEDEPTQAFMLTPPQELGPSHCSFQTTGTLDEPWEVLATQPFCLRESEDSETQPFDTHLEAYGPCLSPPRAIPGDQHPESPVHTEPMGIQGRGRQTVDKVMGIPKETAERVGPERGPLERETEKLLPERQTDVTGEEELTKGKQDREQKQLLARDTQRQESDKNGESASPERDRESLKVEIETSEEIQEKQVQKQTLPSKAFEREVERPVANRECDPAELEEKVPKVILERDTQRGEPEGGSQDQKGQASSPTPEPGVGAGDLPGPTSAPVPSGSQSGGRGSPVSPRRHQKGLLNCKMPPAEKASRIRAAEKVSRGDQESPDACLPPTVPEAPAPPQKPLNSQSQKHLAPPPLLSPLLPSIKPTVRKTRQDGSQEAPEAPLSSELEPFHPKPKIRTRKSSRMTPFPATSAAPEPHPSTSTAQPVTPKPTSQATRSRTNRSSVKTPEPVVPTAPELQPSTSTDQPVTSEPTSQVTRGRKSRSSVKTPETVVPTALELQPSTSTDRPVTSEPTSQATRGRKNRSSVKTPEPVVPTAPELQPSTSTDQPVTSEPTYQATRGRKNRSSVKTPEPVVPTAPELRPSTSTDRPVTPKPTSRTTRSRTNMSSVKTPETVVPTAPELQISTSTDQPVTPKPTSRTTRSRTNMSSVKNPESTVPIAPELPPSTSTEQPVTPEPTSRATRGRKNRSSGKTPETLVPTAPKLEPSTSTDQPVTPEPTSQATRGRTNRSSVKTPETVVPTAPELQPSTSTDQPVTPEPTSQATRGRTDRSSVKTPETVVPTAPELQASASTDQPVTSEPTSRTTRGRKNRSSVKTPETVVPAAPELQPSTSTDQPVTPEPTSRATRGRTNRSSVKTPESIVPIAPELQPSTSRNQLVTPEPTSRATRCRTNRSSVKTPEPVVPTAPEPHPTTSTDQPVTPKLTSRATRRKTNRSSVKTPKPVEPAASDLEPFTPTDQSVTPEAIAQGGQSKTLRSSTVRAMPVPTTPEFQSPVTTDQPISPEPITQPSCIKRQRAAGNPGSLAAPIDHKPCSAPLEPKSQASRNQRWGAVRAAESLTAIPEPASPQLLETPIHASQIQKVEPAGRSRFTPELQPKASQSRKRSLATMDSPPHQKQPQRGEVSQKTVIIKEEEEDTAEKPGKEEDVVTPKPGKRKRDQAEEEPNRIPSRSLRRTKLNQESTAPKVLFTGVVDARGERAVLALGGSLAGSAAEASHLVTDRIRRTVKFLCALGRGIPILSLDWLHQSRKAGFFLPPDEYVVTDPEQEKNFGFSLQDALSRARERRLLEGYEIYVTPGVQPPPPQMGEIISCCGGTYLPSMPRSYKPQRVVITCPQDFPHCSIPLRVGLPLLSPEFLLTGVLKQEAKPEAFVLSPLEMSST
Chain of UniProt Q86WA8 (Q86WA8 whole entry, looked up): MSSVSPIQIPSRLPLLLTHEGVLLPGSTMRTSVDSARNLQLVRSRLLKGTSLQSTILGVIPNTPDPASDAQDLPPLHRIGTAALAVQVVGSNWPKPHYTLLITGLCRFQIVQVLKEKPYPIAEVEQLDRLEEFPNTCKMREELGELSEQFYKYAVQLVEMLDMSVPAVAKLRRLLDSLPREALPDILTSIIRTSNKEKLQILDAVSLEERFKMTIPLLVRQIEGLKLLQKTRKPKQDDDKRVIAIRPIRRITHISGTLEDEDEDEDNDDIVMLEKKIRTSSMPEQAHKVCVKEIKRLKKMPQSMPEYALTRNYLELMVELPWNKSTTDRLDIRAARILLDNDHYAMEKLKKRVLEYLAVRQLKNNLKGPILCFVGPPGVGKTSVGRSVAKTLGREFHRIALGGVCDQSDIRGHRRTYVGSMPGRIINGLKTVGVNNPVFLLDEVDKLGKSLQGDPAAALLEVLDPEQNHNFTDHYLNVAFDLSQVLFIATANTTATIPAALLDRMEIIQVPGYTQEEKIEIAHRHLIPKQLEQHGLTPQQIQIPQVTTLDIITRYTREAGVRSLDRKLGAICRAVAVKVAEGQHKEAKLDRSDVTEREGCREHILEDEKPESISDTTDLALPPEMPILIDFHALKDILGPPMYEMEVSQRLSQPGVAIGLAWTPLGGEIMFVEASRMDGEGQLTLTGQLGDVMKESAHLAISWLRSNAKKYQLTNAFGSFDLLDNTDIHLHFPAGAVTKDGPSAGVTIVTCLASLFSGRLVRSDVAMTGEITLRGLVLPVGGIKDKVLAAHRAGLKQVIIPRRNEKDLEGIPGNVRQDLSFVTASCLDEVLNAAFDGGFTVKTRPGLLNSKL
Chain of UniProt O14880 (O14880 whole entry, looked up): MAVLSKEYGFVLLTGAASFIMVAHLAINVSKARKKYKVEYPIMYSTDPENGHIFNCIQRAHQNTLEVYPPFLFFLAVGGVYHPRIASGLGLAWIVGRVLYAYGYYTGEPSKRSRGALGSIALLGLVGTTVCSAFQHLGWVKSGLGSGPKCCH
Chain of UniProt Q8IYU8 (Q8IYU8 whole entry, looked up): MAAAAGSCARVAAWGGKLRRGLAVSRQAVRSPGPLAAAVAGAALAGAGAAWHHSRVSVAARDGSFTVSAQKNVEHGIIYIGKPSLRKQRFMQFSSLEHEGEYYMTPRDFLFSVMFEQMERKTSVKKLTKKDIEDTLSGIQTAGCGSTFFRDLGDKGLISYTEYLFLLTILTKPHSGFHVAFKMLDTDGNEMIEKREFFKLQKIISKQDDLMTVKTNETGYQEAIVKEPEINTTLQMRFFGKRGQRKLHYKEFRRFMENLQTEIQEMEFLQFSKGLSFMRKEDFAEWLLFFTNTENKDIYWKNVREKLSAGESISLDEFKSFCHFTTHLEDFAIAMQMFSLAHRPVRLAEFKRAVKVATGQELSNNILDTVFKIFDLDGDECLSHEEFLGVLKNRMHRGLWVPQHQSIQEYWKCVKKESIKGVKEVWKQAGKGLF
Chain of UniProt P49006 (P49006 whole entry, looked up): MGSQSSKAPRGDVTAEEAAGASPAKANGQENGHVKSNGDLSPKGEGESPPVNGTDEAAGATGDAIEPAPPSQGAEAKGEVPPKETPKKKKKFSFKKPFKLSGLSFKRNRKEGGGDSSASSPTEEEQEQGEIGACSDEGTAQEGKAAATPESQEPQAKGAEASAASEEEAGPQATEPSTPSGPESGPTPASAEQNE

log2 fold change, inactive:
LUC7L2 (UniProt Q9Y383) -0.221
ILF3 isoform 7 (UniProt Q12906) -0.056
MAGOHB (UniProt Q96A72) -0.081
KDM5D isoform 3 (UniProt Q9BY66) -0.038
LIMD1 (UniProt Q9UGP4) 0.009
MED1 (UniProt Q15648) 0.027
MCL1 (UniProt Q07820) -0.074
LIMA1 isoform 4 (UniProt Q9UHB6) 0.062
LMBRD1 (UniProt Q9NUN5) 0.006
KIF13A (UniProt Q9H1H9) -0.049
MARCKSL1 (UniProt P49006) -0.02
LARP4 isoform 4 (UniProt Q71RC2) -0.034
KIF21A isoform 4 (UniProt Q7Z4S6) -0.068
LEMD3 (UniProt Q9Y2U8) -0.206
MAP3K7 (UniProt O43318) -0.162
MAPKAPK3 (UniProt Q16644) 0.147
MAPK14 isoform 2 (UniProt Q16539) -0.052
ITIH4 (UniProt Q14624) 0.064
MAGEA9 (UniProt P43362) -0.017
IMMT isoform 4 (UniProt Q16891) -0.022
MEPCE (UniProt Q7L2J0) -0.085
LSS (UniProt P48449) 0.017
LONP2 (UniProt Q86WA8) 0.094
KDM3B (UniProt Q7LBC6) -0.051
LARP4B (UniProt Q92615) 0.028
LDLR (UniProt P01130) 0.005
IRF2BPL (UniProt Q9H1B7) 0.032
LTN1 isoform 3 (UniProt O94822) 0.024
LARP7 isoform 3 (UniProt Q4G0J3) -0.011
LNPK (UniProt Q9C0E8) 0.011
MAP2K3 isoform 3 (UniProt P46734) -0.04
MICU2 (UniProt Q8IYU8) -0.095
MGST3 (UniProt O14880) -0.04
KSR1 (UniProt Q8IVT5) -0.333
IWS1 (UniProt Q96ST2) -0.049
MFN1 (UniProt Q8IWA4) -0.072
MARK3 (UniProt P27448) -0.125
MDC1 (UniProt Q14676) 0.115
MAP4 (UniProt E7EVA0) 0.162
